Test results published in PubChem BioAssay (NCATS).
Records with an inconclusive call do not appear. Activity calls are given as the source filed them. Unless noted, the call rests on the fitted dose curve; in most records, active means well fitted curve in the direction sought with a large enough effect; inconclusive means small, poorly fitted or top-dose-only effect, or another doubt; inactive means no such curve, though single readings can be large; an effect the other way counts as inactive or inconclusive.

What was measured:
[1] = target: Calcium and integrin-binding protein 1 (Homo sapiens) (UniProt Q99828); test: Primary qHTS for Identification of Calcium Integrin Binding Protein 1 (CIB1) Competitor (AID 1508620);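 further: GST tagged CIB1 binding a fluorescein labelled alphaIIb integrin peptide tracer; top concentration of the series differs between compounds; on the % scale 0 is the no-effect control and ±100 the full control effect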
Calcium and integrin-binding protein 1 (Homo sapiens), sequence (Q99828 whole entry, looked up): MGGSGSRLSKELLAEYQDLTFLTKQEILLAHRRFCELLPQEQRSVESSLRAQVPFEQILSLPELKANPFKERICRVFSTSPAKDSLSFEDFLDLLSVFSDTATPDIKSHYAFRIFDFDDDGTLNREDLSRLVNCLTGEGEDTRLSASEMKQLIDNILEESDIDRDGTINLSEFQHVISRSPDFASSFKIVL
Method in brief: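 CIB1-GST (1 uM final) and compound incubated 15 min at room temperature before adding FITC-alphaIIb peptide tracer (100 nM final). Competition for binding read by fluorescence polarization (ex 480, em 540) after another 15 min at room temperature.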

[2] = target: Cytochrome P450 2D6 (Homo sapiens) (UniProt P10635); test: Cytochrome P450 family 2 subfamily D member 6 (CYP2D6) small molecule antagonists: luciferase biochemical (cell-free) qHTS assay (AID 1645840; active means well fitted curve in the direction sought with a large enough effect in the repeat runs; an effect the other way counts as inactive or inconclusive; further: nearly all actives have a fitted effect of over 55% in size; further: potency means the concentration at half of the fitted maximal effect)
Cytochrome P450 2D6 (Homo sapiens), sequence (P10635 whole entry, looked up): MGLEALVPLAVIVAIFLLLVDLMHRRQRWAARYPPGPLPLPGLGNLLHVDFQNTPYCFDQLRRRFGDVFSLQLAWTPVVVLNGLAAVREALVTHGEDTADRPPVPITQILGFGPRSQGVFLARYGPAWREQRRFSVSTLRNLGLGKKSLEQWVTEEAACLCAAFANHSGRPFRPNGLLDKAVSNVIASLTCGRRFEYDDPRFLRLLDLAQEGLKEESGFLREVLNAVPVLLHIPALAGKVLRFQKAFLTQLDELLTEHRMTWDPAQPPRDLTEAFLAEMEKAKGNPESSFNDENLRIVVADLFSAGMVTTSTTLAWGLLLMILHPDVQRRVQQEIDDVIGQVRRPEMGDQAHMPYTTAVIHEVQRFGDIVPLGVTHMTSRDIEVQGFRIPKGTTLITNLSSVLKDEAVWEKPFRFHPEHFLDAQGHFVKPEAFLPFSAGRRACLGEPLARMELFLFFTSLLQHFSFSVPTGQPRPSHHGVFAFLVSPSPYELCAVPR
Method in brief: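 P450-Glo CYP2D6 system: proluciferin substrate converted by enzyme to luciferin, read by luminescence proportional to activity. Enzyme-substrate mix with compound 10 min at room temperature, then NADPH regeneration 1 h before detection reagent.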

[3] = target: Cytochrome P450 2C9 (Homo sapiens) (UniProt P11712); test: Cytochrome P450 family 2 subfamily C member 9 (CYP2C9) small molecule antagonists: luciferase biochemical (cell-free) qHTS assay (AID 1645842; active means well fitted curve in the direction sought with a large enough effect in the repeat runs; an effect the other way counts as inactive or inconclusive; further: potency means the concentration at half of the fitted maximal effect; nearly all actives have a fitted effect of over 55% in size)
Cytochrome P450 2C9 (Homo sapiens), sequence (P11712 whole entry, looked up): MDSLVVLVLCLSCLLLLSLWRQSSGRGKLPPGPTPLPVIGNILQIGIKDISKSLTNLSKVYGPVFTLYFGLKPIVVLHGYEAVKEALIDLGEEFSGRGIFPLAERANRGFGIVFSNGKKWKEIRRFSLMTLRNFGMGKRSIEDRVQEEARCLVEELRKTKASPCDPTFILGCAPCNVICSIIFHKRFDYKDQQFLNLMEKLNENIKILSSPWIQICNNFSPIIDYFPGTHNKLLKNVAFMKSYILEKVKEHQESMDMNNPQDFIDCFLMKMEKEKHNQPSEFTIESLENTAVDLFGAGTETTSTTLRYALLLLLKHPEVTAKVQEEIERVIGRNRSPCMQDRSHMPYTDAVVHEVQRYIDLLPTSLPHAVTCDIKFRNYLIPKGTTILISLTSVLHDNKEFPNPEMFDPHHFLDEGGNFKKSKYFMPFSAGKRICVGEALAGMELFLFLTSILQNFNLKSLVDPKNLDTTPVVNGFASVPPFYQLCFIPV
Method in brief: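 P450-Glo CYP2C9 system: proluciferin substrate with enzyme in mix containing 0.4% BSA, 10 min at room temperature, then NADPH regeneration solution added and incubated 1 h at 37C. Detection reagent stopped reaction; luminescence read after 20 min as RLU.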

[4] = Primary qHTS for inhibitors of nuclear receptor binding SET domain protein 2 (NSD2) in an isogenic RCH-ACV NSD2 p.E1099K mutant (9B) (AID 1645876); further: nearly all actives have a fitted effect of over 70% in size; further: potency means the concentration at half of the fitted maximal effect
[5] = Primary qHTS for inhibitors of nuclear receptor binding SET domain protein 2 (NSD2) in an RCH-ACV wild type WT cells (2C) (AID 1645877); further: nearly all actives have a fitted effect of over 70% in size; further: potency means the concentration at half of the fitted maximal effect
[6] = target: Glutathione peroxidase 1 (Homo sapiens) (UniProt P07203); test: Primary qHTS Assay for Inhibitors of Recombinant Selenoprotein Glutathione Peroxidase 1 (GPX1) (AID 1845191); further: nearly all actives have a fitted effect of over 65% in size
Glutathione peroxidase 1 (Homo sapiens), sequence (P07203 whole entry, looked up): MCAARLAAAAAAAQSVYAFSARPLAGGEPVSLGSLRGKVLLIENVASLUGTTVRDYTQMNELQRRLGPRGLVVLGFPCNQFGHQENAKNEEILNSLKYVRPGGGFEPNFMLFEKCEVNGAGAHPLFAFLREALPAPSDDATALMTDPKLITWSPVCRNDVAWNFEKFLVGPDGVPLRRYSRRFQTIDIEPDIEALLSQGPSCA
Method in brief: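 NADPH consumption tracked by fluorescence at 340/450 nm between t=0 and t=15 min, room temperature. Final mix: 10 nM GPX1, 100 nM glutathione reductase, 1 mM GSH, 0.5 mM NADPH, 0.5 mM cumene hydroperoxide, 0.01% BSA; 30 min compound–enzyme preincubation.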

[7] = target: Phospholipid hydroperoxide glutathione peroxidase GPX4 (Homo sapiens) (UniProt P36969); test: Primary qHTS Assay for Inhibitors of Recombinant Selenoprotein Glutathione Peroxidase 4 (GPX4) (AID 1845192); further: nearly all actives have a fitted effect of over 65% in size; further: potency means the concentration at half of the fitted maximal effect
Phospholipid hydroperoxide glutathione peroxidase GPX4 (Homo sapiens), sequence (P36969 whole entry, looked up): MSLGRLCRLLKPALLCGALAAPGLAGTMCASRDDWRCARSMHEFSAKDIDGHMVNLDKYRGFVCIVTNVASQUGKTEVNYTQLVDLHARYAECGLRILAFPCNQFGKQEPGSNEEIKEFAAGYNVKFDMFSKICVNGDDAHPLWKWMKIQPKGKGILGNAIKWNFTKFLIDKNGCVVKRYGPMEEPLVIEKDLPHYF
Method in brief: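 NADPH consumption followed by fluorescence at 340/450 nm, t=0 and after 15 min at room temperature. Reaction started with cumene hydroperoxide (0.5 mM final) after 30 min compound–GPX4 preincubation; final 200 nM GPX4, 100 nM GR, 1 mM GSH, 0.5 mM NADPH.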

[8] = target: Luciferin 4-monooxygenase (Photinus pyralis) (UniProt P08659); test: Primary firefly luciferase (FLuc) qHTS assay for identification of artifact compounds. (AID 1845220); conditions: outcome: dose series up to 54.1 µM unless noted; further: nearly all actives have a fitted effect of over 60% in size
Method in brief: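 Compounds sat 15 min at room temperature with 10 uM luciferin and 10 uM ATP (pH 7.6 Tris acetate). Firefly luciferase (10 nM final) was then added, and luminescence was read 5 min later. Data normalized to no-enzyme and DMSO controls were Hill-fitted.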

[9] = Primary fluorescence-based thiol-reactive (MSTI) qHTS assay for identification of artifact compounds. (AID 1845221);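 further: thiol-reactive compounds lower the probe fluorescence signal; nearly all actives have a fitted effect of over 65% in size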
Method in brief: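 Compounds were incubated 1 h at room temperature in the dark with the MSTI probe (4 uM) in PBS pH 7.4, 2% DMSO. Signals were normalized between Acetyl-MSTI and MSTI.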

[10] = test system: Nanoluciferase (engineered Oplophorus gracilirostris luciferase); test: Primary Nanoluciferase (NLuc) qHTS assay for identification of artifact compounds. (AID 1845222); further: potency means the concentration at half of the fitted maximal effect
Method in brief: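 Luminescence from secreted NLuc (filtered, 1:55-diluted S16 cell medium) read 5 min after Nano-Glo substrate; compounds preincubated 15 min, RT. Hill fits of inhibition normalized to DMSO and no-enzyme.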

[11] = Primary redox qHTS assay for identification of artifact compounds. (AID 1845223);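 further: 0% = DMSO and 100% = reference compound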
Method in brief: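 Redox-cycling detection via DTT (250 uM final) oxidation coupled to Amplex Red (25 uM)/HRP (250 mU/mL) in HBSS. 15 min preincubation plus 30 min after DTT, room temperature. Ex/Em 525/598 nm; 4-parameter Hill fit against DMSO and 10 uM DA3003.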

[12] = test system: HaCat; test: Cytotoxic Profiling of Annotated Libraries Using Quantitative High-Throughput Screening (AID 1296008); conditions: Five cell lines viability, CellTiter-Glo ATP luminescence, 48-72 h; max response: stronger effect = lower value; further: nearly all actives have a fitted effect of over 60% in size; further: potency means the concentration at half of the fitted maximal effect; on max response: on the % scale 0 is the no-effect control and ±100 the full control effect
Method in brief: (§1)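 Cytotoxicity was measured as CellTiter-Glo ATP luminescence, read after 10 min at room temperature. Compound treatment of the cells lasted 48 or 72 hr at 37 degrees Celsius in a qHTS format.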

[13] = test system: KB-3-1; test: as above; conditions: Five cell lines viability, CellTiter-Glo ATP luminescence, 48-72 h; max response: stronger effect = lower value
Method in brief: as §1

[14] = test system: NIH3T3; test: as above; conditions: Five cell lines viability, CellTiter-Glo ATP luminescence, 48-72 h; max response: stronger effect = lower value
Method in brief: as §1

[15] = test system: C33A; test: Primary qHTS to identify gynecologic anti-cancer compounds using libraries of approved drugs and bioactive compounds (AID 1345084); conditions: Gynecologic cancer cell panel viability, ATPlite luminescence, 48 h; series mostly up to 57.5 µM; further: nearly all actives have a fitted effect of over 55% in size; further: potency means the concentration at half of the fitted maximal effect
Method in brief: (§2)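 Luminescence from the ATPlite ATP-monitoring reagent indicates viable cell number; lower signal means cytotoxicity. Cells received compound 16 h after seeding and were exposed for 48 h across five concentrations.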

[16] = test system: CAOV3; test: as above; conditions: Gynecologic cancer cell panel viability, ATPlite luminescence, 48 h; series mostly up to 57.5 µM
Method in brief: as §2

[17] = test system: CASKI; test: as above; conditions: Gynecologic cancer cell panel viability, ATPlite luminescence, 48 h; series mostly up to 57.5 µM
Method in brief: as §2

[18] = test system: Es-2; test: as above; conditions: Gynecologic cancer cell panel viability, ATPlite luminescence, 48 h; series mostly up to 57.5 µM
Method in brief: as §2

[19] = test system: HeLa; test: as above; conditions: Gynecologic cancer cell panel viability, ATPlite luminescence, 48 h; series mostly up to 57.5 µM
Method in brief: as §2

[20] = test system: Hek293T; test: as above; conditions: Gynecologic cancer cell panel viability, ATPlite luminescence, 48 h, control line for the selectivity index; series mostly up to 57.5 µM
Method in brief: as §2

[21] = test system: JEG-3; test: as above; conditions: Gynecologic cancer cell panel viability, ATPlite luminescence, 48 h; series mostly up to 57.5 µM
Method in brief: as §2

[22] = test system: OV90; test: as above; conditions: Gynecologic cancer cell panel viability, ATPlite luminescence, 48 h; series mostly up to 57.5 µM
Method in brief: as §2

[23] = test system: PA-1; test: as above; conditions: Gynecologic cancer cell panel viability, ATPlite luminescence, 48 h; series mostly up to 57.5 µM
Method in brief: as §2

[24] = test system: SKOV3; test: as above; conditions: Gynecologic cancer cell panel viability, ATPlite luminescence, 48 h; series mostly up to 57.5 µM
Method in brief: as §2

[25] = test system: Tov-21-G; test: as above; conditions: Gynecologic cancer cell panel viability, ATPlite luminescence, 48 h; series mostly up to 57.5 µM
Method in brief: as §2

[26] = test system: Tov112D; test: as above; conditions: Gynecologic cancer cell panel viability, ATPlite luminescence, 48 h; series mostly up to 57.5 µM
Method in brief: as §2

[27] = P-glycoprotein substrates identified in KB-8-5-11 adenocarcinoma cell line, qHTS therapeutic library screen (AID 1346987); further: on the % scale 0 is the no-effect control and ±100 the full control effect; nearly all actives have a fitted effect of over 65% in size
Method in brief: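 Human cervical adenocarcinoma KB-8-5-11 cells, selected in colchicine to over-express P-gp and assayed without it, were exposed for 72 h to titrated compounds. An ATP-based luminescent viability signal gave AC50.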

[28] = test system: Zika virus NS2B-NS3 protease (unlinked complex); test: Primary screen GU Rhodamine qHTS for Zika virus inhibitors: Unlinked NS2B-NS3 protease assay (AID 1347159); further: on the % scale 0 is the no-effect control and ±100 the full control effect; nearly all actives have a fitted effect of over 60% in size
Method in brief: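 Percent inhibition came from the 15-min rise in Rhodamine110 fluorescence (1.5 microM substrate, ~15% conversion), normalized to no-inhibitor and no-enzyme wells and Hill-fitted. Unlinked protease, 25 nM, pH 8.0 Tris buffer; compounds up to 114 microM, 15-min preincubation.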

[29] = test system: Zika virus NS2B-NS3 protease (linked construct); test: Primary screen NINDS Rhodamine qHTS for Zika virus inhibitors (AID 1347160); further: on the % scale 0 is the no-effect control and ±100 the full control effect; nearly all actives have a fitted effect of over 55% in size
Method in brief: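 Rhodamine110-peptide cleavage (1.5 µM substrate) by 25 nM linked NS2B-NS3 enzyme at pH 8.0 (Tris, Tween 20), after 15 min RT preincubation with compounds; 15-min fluorescence change normalized to controls and Hill-fitted.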

[30] = test system: CRL-7250; test: qHTS assay to identify novel small-molecules to repurpose for Merkel cell carcinoma treatment (AID 1296009); conditions: MCC and control cell lines, CellTiter-Glo viability, 72 h; series mostly up to 92 µM; further: potency means the concentration at half of the fitted maximal effect; nearly all actives have a fitted effect of over 60% in size
Method in brief: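 Cell viability measured by CellTiter-Glo following 72 hr compound treatment at 37 degree celsius, with NPC and MIPE libraries tested in 8- and 11-point concentration series.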

N#Cc1ccccc1-c1cc(-c2ccccn2)cn(-c2ccccc2)c1=O
inactive: Potency [1] | Potency [2] | Potency [4] | Potency [5] | Potency [6] | outcome [8] | Potency [9] | Potency [11] | max response [12] 1.04% | max response [13] -4.86% | max response [14] -0.815% | Potency [15] | Potency [16] | Potency [17] | Potency [18] | Potency [19] | Potency [20] | Potency [21] | Potency [22] | Potency [23] | Potency [24] | Potency [25] | Potency [26]
active: Potency [3] 13.5 µM | Potency [7] 25.5 µM | Potency [10] 10.7 µM

CC(=O)O[C@H]1C(=O)[C@]2(C)C(O)C[C@H]3OC[C@@]3(OC(C)=O)[C@H]2[C@H](OC(=O)c2ccccc2)[C@]2(O)C[C@H](O)C(C)=C1C2(C)C (some centres not stated)
active: Potency [5] 5.41 µM
inactive: Potency [27] | Potency [28] | Potency [29] | Potency [1] | Potency [6] | Potency [7] | outcome [8] | Potency [11] | max response [12] -29.4% | max response [14] -3.65% | Potency [15] | Potency [16] | Potency [18] | Potency [19] | Potency [20] | Potency [21] | Potency [22] | Potency [23] | Potency [24] | Potency [25] | Potency [26]

Fc1cc(F)c2c(c1)[C@H]1C=CC[C@H]1C(c1cccnc1)N2 (some centres not stated)
active: Potency [4] 6.49 µM | Potency [5] 8.17 µM | Potency [13] 4.11 µM | Potency [30] 4.61 µM | Potency [19] 14.1 µM | Potency [21] 25.1 µM
inactive: Potency [28] | Potency [29] | Potency [1] | Potency [6] | Potency [7] | outcome [8] | Potency [10] | Potency [11]

OC(CNc1ccccc1)Cn1c2ccc(Br)cc2c2cc(Br)ccc21 (configuration not stated)
inactive: Potency [6] | Potency [7] | outcome [8] | Potency [10] | Potency [11] | max response [12] -16% | max response [13] -15.3% | Potency [15] | Potency [16] | Potency [18] | Potency [19] | Potency [20] | Potency [21] | Potency [22] | Potency [23] | Potency [24] | Potency [25] | Potency [26]
active: Potency [2] 16.9 µM | Potency [3] 5.35 µM
